In all, about 340,000 compounds went through this assay and about 1,700 (0.5%) were called active. No stated cut-off is given here; in the data, active means inhibition above about 40%; inactive means the rest. Shown is part of a subset that was picked to be rich in actives.
Target: Cysteine protease ATG4B (Homo sapiens) (UniProt Q9Y4P1)
Assay: blockers of ATG4B cysteine protease activity – biochemical, fluorescence, uHTS, primary screen (AID 504462)
Conditions: ATG4B cleavage of LC3-PLA2, NBD-HPC fluorescence, 1 h; at 8.33 µM; active compounds read high

Cysteine protease ATG4B (Homo sapiens), sequence (Q9Y4P1 whole entry, looked up): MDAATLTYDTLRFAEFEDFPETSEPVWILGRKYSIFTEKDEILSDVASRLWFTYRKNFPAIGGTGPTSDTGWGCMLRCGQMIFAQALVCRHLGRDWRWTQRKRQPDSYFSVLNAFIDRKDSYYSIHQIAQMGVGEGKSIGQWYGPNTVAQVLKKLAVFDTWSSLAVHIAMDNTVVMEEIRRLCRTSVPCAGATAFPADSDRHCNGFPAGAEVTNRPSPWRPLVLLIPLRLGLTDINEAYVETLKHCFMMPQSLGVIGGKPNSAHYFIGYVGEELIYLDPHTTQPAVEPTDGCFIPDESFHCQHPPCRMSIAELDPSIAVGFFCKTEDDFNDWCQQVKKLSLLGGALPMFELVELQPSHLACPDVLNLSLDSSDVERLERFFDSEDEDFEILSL

| SMILES | inhibition |
| --- | --- |
| CC(C)c1ccc2c(c1)c(SC(C)(C)C)c(CC(C)(C)C(=O)O)n2Cc1ccc(Cl)cc1 | 56.2% (active) |
| Cc1ccc(S(=O)(=O)N(CC(=O)Nc2cccc([N+](=O)[O-])c2)Cc2ccc(Cl)cc2)cc1 | 75.6% (active) |
| NC(=O)CSc1nnc(NC(=O)c2ccc3ccccc3c2)s1 | 5.71% (inactive) |
| CC(=O)NC(NC(=S)Nc1c(C)n(C)n(-c2ccccc2)c1=O)C(Cl)(Cl)Cl (centres undefined) | -9.32% (inactive) |
| Cc1cccc(N2O[C@H]3C=CC2CCCC3)n1 | -2.38% (inactive) |
| OC(CNCc1ccc(Cl)c(Cl)c1)c1ccccc1 (centres undefined) | 40% (inactive) |
| CCN1CCCC1CNC(=O)Cn1cnc2ccc(S(=O)(=O)N3CCC(C)CC3)cc2c1=O (centres undefined) | -2.67% (inactive) |
| CC(C)c1nc(SCC(=O)Nc2cccc(C(=O)O)c2)c2c3c(sc2n1)CCCC3 | 68.4% (active) |
| COc1ccc(Br)cc1/C=N/Nc1ccc(S(=O)(=O)Nc2ccccc2C(=O)O)cc1[N+](=O)[O-] | 12.8% (inactive) |
| Cc1ccc(S(=O)(=O)N(C)CC(=O)NCC(c2ccc(F)cc2)N2CCOCC2)cc1 (centres undefined) | -5.42% (inactive) |
| COC(=O)Cc1c(-c2[nH]c3ccccc3c2CC(=O)OC)[nH]c2ccccc12 | 5.62% (inactive) |
| O=C(Nc1cccc(Cl)c1N1CCOCC1)c1cccnc1 | -5.52% (inactive) |
| O=C(NCCCc1ccccc1)C(=O)c1c[nH]c2ccccc12 | 0.84% (inactive) |
| CCc1ccccc1NC(=O)/C(=C/c1ccccc1)c1ccccc1 | 59.5% (active) |
| CCc1ccc(C(CNc2nc(C(F)(F)F)nc3ccccc23)N(C)C)cc1 (centres undefined) | 19.9% (inactive) |
| CCN1C(=O)/C(=C\N2CCN(c3cccc(Cl)c3)CC2)SC1=S | 1.01% (inactive) |
| O=C1CSC(=S)N1/N=C/c1ccc(O)c([N+](=O)[O-])c1 | 74.7% (active) |
| Cc1ccccc1OCc1nnc(SCC(=O)N2c3ccccc3Sc3ccc(Cl)cc32)o1 | -8.7% (inactive) |
| CC(C)(C)c1ccc(CN2C(=O)c3ccccc3S2(=O)=O)cc1 | 5.21% (inactive) |
| O=C(NCCc1ccco1)c1ccc(OCc2cn3ccccc3n2)cc1 | -8.13% (inactive) |

| SMILES | inhibition |
| --- | --- |
| CC(=O)C1(C)N(O)C(C)(C)C(c2cccs2)=[N+]1[O-] (centres undefined) | 6.58% (inactive) |
| CCc1ccc(N2CC(C(=O)Nc3ccc(S(=O)(=O)Nc4nccs4)cc3)CC2=O)cc1 (centres undefined) | -16.4% (inactive) |
| O=C(CSc1nc2ccccc2[nH]1)N/N=C/C=C\c1ccccc1[N+](=O)[O-] | 7.51% (inactive) |
| O=C(N/N=C/c1coc2ccccc2c1=O)c1cc2ccccc2o1 | 61.1% (active) |
| Cc1nc2ccccc2c(C(=O)O)c1-c1ccccn1 | -2.51% (inactive) |
| Cc1cc(N(C)C)cc(C)[n+]1[O-] | 1% (inactive) |
| CCCC1=Nc2cc(C(=O)NCCN3CCCC3)ccc2Sc2ccccc21 | 3.01% (inactive) |
| CCOC(=O)N/N=C/c1cn(Cc2ccccc2Cl)c2ccccc12 | 48% (active) |
| c1ccc(C2=Nc3cccc4cccc(c34)N2)cc1 | 56.3% (active) |
| CN(c1ccccc1)S(=O)(=O)c1cccc(NC(=O)Cc2ccc(Cl)cc2)c1 | -14.9% (inactive) |
| O=c1cc(CO)oc(C(Nc2cccc([N+](=O)[O-])c2)c2ccccn2)c1O (centres undefined) | -12.1% (inactive) |
| CN1CCN(Cc2nc3cc(NC(=O)COc4ccc([N+](=O)[O-])cc4)ccc3n2C)CC1 | -4.73% (inactive) |
| COc1ccc(OCCNC(=O)c2cc(C3CC3)nc3c2cnn3C(C)C)cc1 | -0.45% (inactive) |
| Cc1ccc(/C=C/C(=O)O)cc1S(=O)(=O)N1CCC(Cc2ccccc2)CC1 | 3.43% (inactive) |
| CC1(C)Cc2cccc(OCC(=O)Nc3nccs3)c2O1 | -9.2% (inactive) |
| O=C(COCc1cc(-c2ccc3c(c2)OCO3)on1)N1CCN(c2cccc(Cl)c2)CC1 | 5.35% (inactive) |
| O=C1c2ccccc2C(=O)N1Cc1cc(-c2ccccc2Cl)no1 | 56.3% (active) |
| CCC(C)c1ccc(NC(=S)NCc2ccccn2)cc1 (centres undefined) | 2.58% (inactive) |
| CN(C)S(=O)(=O)c1ccc(N/C=C(\[N+](=O)[O-])S(=O)(=O)c2ccccc2)cc1 | 0.88% (inactive) |
| CNS(=O)(=O)c1cccc(C(=O)NC2CCCc3ccccc32)c1 (centres undefined) | 5.31% (inactive) |

| SMILES | inhibition |
| --- | --- |
| COc1cc(OC)cc(C(=O)Nc2ccc(-c3nc4ccccc4o3)c(O)c2)c1 | 1% (inactive) |
| O=C(Nc1ccccc1Cc1ccccc1)c1ccc2c(c1)SC1=NS(=O)(=O)CCN12 | -8.36% (inactive) |
| CCOC(=O)C1=C(C)c2ccccc2OC1(C)C(=O)OCC (centres undefined) | 2.41% (inactive) |
| COc1ccc(S(=O)(=O)Nc2cc(C)on2)cc1NC(C)=O | -6.89% (inactive) |
| Cc1cccc(C)c1N1CCN(S(=O)(=O)N2CCOCC2)CC1 | 19.1% (inactive) |
| CCn1nnc(NC(=O)c2cc(Cl)c(OC)c(Cl)c2)n1 | -1.88% (inactive) |
| CCN(CC)S(=O)(=O)c1ccc2c3c(cccc13)C(=O)S2 | -12.5% (inactive) |
| O=C(CSc1ncn[nH]1)Nc1nc(-c2cccc([N+](=O)[O-])c2)cs1 | -6.82% (inactive) |
| Cc1ccc(-c2cc(C(=O)N3CCc4ccccc4C3)no2)cc1 | 40% (active) |
| S=C(NCCc1ccccc1)NCC1CCCO1 (centres undefined) | -7.53% (inactive) |
| COc1ccc(/C=C2/CCCc3ccccc3C2=O)cc1 | 42.3% (active) |
| Cc1nn(CC(=O)Nc2ccc(N(C)C)cc2)c(C)c1[N+](=O)[O-] | -1.82% (inactive) |
| Cc1c(/C=N\NC(=O)c2cc3ccccc3o2)c2ccccc2n1C | -15.2% (inactive) |
| CCN=C1S/C(=C\c2cc(Br)ccc2OCC(=O)OCC)C(=O)N1CC | -7.54% (inactive) |
| C=C(C)CSc1nc(N)c2c3c(sc2n1)CCC3 | 17.7% (inactive) |
| O=C(Cn1cc(/C=N/NC(=O)c2cccc(C(F)(F)F)c2)c2ccccc21)Nc1ccc(F)cc1 | 5.83% (inactive) |
| Cc1ccc2[nH]c(=O)c(CC=C(Cl)Cl)c(C)c2c1 | -4.78% (inactive) |
| CS(=O)(=O)N(Cc1ccccc1Cl)c1ccc(C(=O)NCc2cccnc2)cc1 | -9.46% (inactive) |
| Cc1ccc(C2=N/C(=C\c3ccc(OS(=O)(=O)c4ccc(C)cc4)cc3)C(=O)O2)cc1 | -3.55% (inactive) |

— PubChem BioAssay AID504462 (Sanford-Burnham Center for Chemical Genomics, 2011)
